Measured values published in PubChem BioAssay AID1159580 (chemical genetic matrix, 2015).
Screen size: about 5,500 compounds; about 2,000 (36%) were called active. About 18% were inconclusive and are not listed. No stated cut-off is given here; in the data, active means normalized growth mostly below about 0.91 (no sharp cut-off); inconclusive means no clear call, values can overlap the other calls; inactive means mostly above about 0.92. Some of the results follow.

Experiment: chemical genetic growth profiling, strain panel (AID 1159580);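 further: tested at 20 µM; growth read once vehicle control cultures reached saturation at 30 °C; 1 = growth at the plate median or of vehicle wells; lower values mean less growth of the strain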
Conditions: growth OD

Measured: normalized growth

COc1c(Cl)ccc(Cl)c1C(=O)O
inactive: S. cerevisiae deletion strains, locus YJR043C, strain POL32, active compounds read low 1.01 | S. cerevisiae deletion strains, locus YJR075W, strain HOC1, active compounds read low 0.971 | S. cerevisiae deletion strains, locus YKL009W, strain mrt4, active compounds read low 1.02 | S. cerevisiae deletion strains, locus YKL068W, active compounds read low 1.01 | S. cerevisiae deletion strains, locus YKL085W, strain MDH1 (second series), active compounds read low 1.01 | S. cerevisiae deletion strains, locus YKL085W, strain MDH1, active compounds read low 1.01 | S. cerevisiae deletion strains, locus YKL160W, strain elf1, active compounds read low 0.988 | S. cerevisiae deletion strains, locus YKL190W, strain CNB1, active compounds read low 1.01 | S. cerevisiae deletion strains, locus YKR001C, strain vps1, active compounds read low 1.02 | S. cerevisiae deletion strains, locus YKR026C, strain gcn3, active compounds read low 0.984 | S. cerevisiae deletion strains, locus YKR091W, strain srl3, active compounds read low 0.985 | S. cerevisiae deletion strains, locus YLL001W, strain dnm1, active compounds read low 0.995 | S. cerevisiae deletion strains, locus YLL026W, active compounds read low 0.979 | S. cerevisiae deletion strains, locus YLL041C, strain sdh2, active compounds read low 0.994 | S. cerevisiae deletion strains, locus YLR027C, strain aat2, active compounds read low 0.982 | S. cerevisiae deletion strains, locus YLR039C, strain RIC1, active compounds read low 1.06 | S. cerevisiae deletion strains, locus YLR058C, strain SHM2, active compounds read low 1.02 | S. cerevisiae deletion strains, locus YLR102C, strain apc9, active compounds read low 1.01 | S. cerevisiae deletion strains, locus YLR221C, strain rsa3, active compounds read low 0.983 | S. cerevisiae deletion strains, locus YLR258W, strain gsy2, active compounds read low 0.986 | S. cerevisiae deletion strains, locus YLR262C, strain YPT6 (second series), active compounds read low 0.997 | S. cerevisiae deletion strains, locus YLR262C, strain YPT6, active compounds read low 1.07 | S. cerevisiae deletion strains, locus YLR268W, strain sec22, active compounds read low 1.03 | S. cerevisiae deletion strains, locus YLR320W, strain mms22, active compounds read low 0.974 | S. cerevisiae deletion strains, locus YLR330W, strain CHS5, active compounds read low 1.01 | S. cerevisiae deletion strains, locus YLR342W, strain FKS1 (second series), active compounds read low 1.05 | S. cerevisiae deletion strains, locus YLR342W, strain FKS1, active compounds read low 0.979 | S. cerevisiae deletion strains, locus YLR357W, strain rsc2, active compounds read low 0.992 | S. cerevisiae deletion strains, locus YLR370C, strain arc18, active compounds read low 0.986 | S. cerevisiae deletion strains, locus YLR371W, strain rom2, active compounds read low 1.01 | S. cerevisiae deletion strains, locus YLR384C, strain iki3, active compounds read low 0.985 | S. cerevisiae deletion strains, locus YLR418C, strain cdc73, active compounds read low 1.02 | S. cerevisiae deletion strains, locus YML016C, strain PPZ1, active compounds read low 1.01 | S. cerevisiae deletion strains, locus YML032C, strain rad52, active compounds read low 1.02 | S. cerevisiae deletion strains, locus YML120C, strain ndi1, active compounds read low 0.97 | S. cerevisiae deletion strains, locus YML124C, strain tub3, active compounds read low 1.01 | S. cerevisiae deletion strains, locus YMR058W, strain fet3, active compounds read low 0.979 | S. cerevisiae deletion strains, locus YMR078C, strain ctf18, active compounds read low 1.02 | S. cerevisiae deletion strains, locus YMR125W, strain sto1, active compounds read low 0.951 | S. cerevisiae deletion strains, locus YMR129W, active compounds read low 0.987 | S. cerevisiae deletion strains, locus YMR205C, strain PFK2, active compounds read low 0.975 | S. cerevisiae deletion strains, locus YMR223W, strain ubp8, active compounds read low 1.01 | S. cerevisiae deletion strains, locus YMR231W, strain pep5, active compounds read low 0.984 | S. cerevisiae deletion strains, locus YMR263W, strain SAP30, active compounds read low 1.01 | S. cerevisiae deletion strains, locus YMR307W, strain GAS1, active compounds read low 1.06 | S. cerevisiae deletion strains, locus YNL067W, strain RPL9B, active compounds read low 1.01 | S. cerevisiae deletion strains, locus YNL071W, strain lat1, active compounds read low 0.992 | S. cerevisiae deletion strains, locus YNL128W, strain TEP1, active compounds read low 1 | S. cerevisiae deletion strains, locus YNL153C, strain GIM3, active compounds read low 1.01 | S. cerevisiae deletion strains, locus YNL209W, strain ssb2, active compounds read low 0.988 | S. cerevisiae deletion strains, locus YNL233W, strain BNI4, active compounds read low 1.01 | S. cerevisiae deletion strains, locus YNL248C, strain rpa49, active compounds read low 0.982 | S. cerevisiae deletion strains, locus YNL250W, strain rad50, active compounds read low 1 | S. cerevisiae deletion strains, locus YNL271C, strain bni1, active compounds read low 1.01 | S. cerevisiae deletion strains, locus YNL298W, strain CLA4, active compounds read low 1.02 | S. cerevisiae deletion strains, locus YNL307C, strain MCK1, active compounds read low 1.03 | S. cerevisiae deletion strains, locus YNL322C, strain KRE1 (second series), active compounds read low 0.983 | S. cerevisiae deletion strains, locus YNL322C, strain KRE1, active compounds read low 1.01 | S. cerevisiae deletion strains, locus YNR049C, strain mso1, active compounds read low 0.977 | S. cerevisiae deletion strains, locus YNR052C, strain pop2, active compounds read low 1.01 | S. cerevisiae deletion strains, locus YOL006C, strain TOP1, active compounds read low 1.05 | S. cerevisiae deletion strains, locus YOL012C, strain htz1 0.945 | S. cerevisiae deletion strains, locus YOL147C, strain pex11, active compounds read low 1.01 | S. cerevisiae deletion strains, locus YOR001W, strain rrp6, active compounds read low 0.991 | S. cerevisiae deletion strains, locus YOR061W, strain CKA2, active compounds read low 1.01 | S. cerevisiae deletion strains, locus YOR069W, strain VPS5, active compounds read low 1 | S. cerevisiae deletion strains, locus YOR070C, strain gyp1, active compounds read low 0.988 | S. cerevisiae deletion strains, locus YOR080W, strain dia2, active compounds read low 0.969 | S. cerevisiae deletion strains, locus YOR083W, strain WHI5, active compounds read low 0.988 | S. cerevisiae deletion strains, locus YOR106W, strain vam3, active compounds read low 0.995 | S. cerevisiae deletion strains, locus YOR136W, strain idh2, active compounds read low 1.01 | S. cerevisiae deletion strains, locus YOR144C, strain elg1, active compounds read low 1.01 | S. cerevisiae deletion strains, locus YOR184W, strain ser1, active compounds read low 1.02 | S. cerevisiae deletion strains, locus YOR265W, strain rbl2, active compounds read low 0.976 | S. cerevisiae deletion strains, locus YOR270C, strain vph1, active compounds read low 0.993 | S. cerevisiae deletion strains, locus YOR290C, strain snf2, active compounds read low 0.997 | S. cerevisiae deletion strains, locus YOR316C, strain cot1, active compounds read low 1.01 | S. cerevisiae deletion strains, locus YPL051W, strain arl3, active compounds read low 0.995 | S. cerevisiae deletion strains, locus YPL055C, strain LGE1, active compounds read low 1.02 | S. cerevisiae deletion strains, locus YPL078C, strain atp4, active compounds read low 0.982 | S. cerevisiae deletion strains, locus YPL106C, strain sse1, active compounds read low 0.979 | S. cerevisiae deletion strains, locus YPL240C, strain hsp82, active compounds read low 0.997 | S. cerevisiae deletion strains, locus YPL241C, strain CIN2, active compounds read low 1.01 | S. cerevisiae deletion strains, locus YPR119W, strain clb2, active compounds read low 1.01 | S. cerevisiae deletion strains, locus YPR141C, strain kar3, active compounds read low 1.02 | S. cerevisiae deletion strains, locus YPR163C, strain tif3, active compounds read low 1.01 | S. cerevisiae deletion strains, locus YPR167C, strain met16, active compounds read low 1.01 | S. cerevisiae deletion strains, strain wtn01, active compounds read low 1.01 | S. cerevisiae strains, strain wild type, active compounds read low 1.01
